Data on 8 compounds can be found in PubChem BioAssay (NCI).

Common to all, as to assay: NCI-60 one-dose screen, 48 h (100 = growth as untreated, 0 = no growth, -100 = all killed)
Common to all, as to conditions: 10 µM unless noted

Test [1] deals with NCI-H23 lung.
Test [2] relates to NCI-H226 lung.
For test [3], the system named is NCI-H322M lung.
In test [4] the test system is HOP-62 NSCLC.
Test [5] deals with NCI-H460 lung.
The subject of test [6] is HOP-92 NSCLC.
Test [7] concerns NCI-H522 lung.
Test [8] deals with A549/ATCC NSCLC.
The subject of test [9] is 786-0 renal.
Test [10] relates to COLO 205 colon.
The test system of test [11] is DU-145 prostate.
Test [12] concerns K-562 leukemia.
In test [13] the test system is MALME-3M melanoma.
Test [14] has as its system MDA-MB-231 breast.
In test [15] the test system is SF-268 CNS.
Test [16] has as its system SF-295 CNS.
In test [17] the test system is SF-539 CNS.
Test [18] deals with UACC-257 melanoma.
In test [19] the test system is M14 melanoma.

About 83,000 compounds went through this panel and 20% of them were active in at least one assay; those are over-represented in the sample as a whole.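 How to read the values: 0–100, growth inhibition (40 = 60% inhibited); 0, no net growth; -100 to 0, cell death (-40 = 40% of starting cells died; -100 = all dead).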 Unmarked numbers belong to inactive results. Active and inactive are the calls of the source. The calls were made as follows: active = growth percent below 10; inactive = the rest.

As for `O=C(OCc1nc2nc(Cl)nc(N3CCOCC3)c2[nH]1)n1ccnc1`, the growth in test [1] is 40.7%; in [2], -67.6% (active); in [3], 65.4%; in [4], 30.4%; in test [5], 3.6% (active); in [6], -66.7% (active). For the same compound, the growth in test [7] is -66% (active); in test [8], 48.4%; in test [9] it was -81.4% (active); in test [10] it was -65.3% (active); in test [11] it was 9.47% (active); in [12] it was -7.19% (active). For the same compound, the growth was 11% in test [13]; -6.91% (active) in [14]; 5.74% (active) in test [15]; 95.2% in test [16]; -19.7% (active) in test [17]; -71% (active) in test [18]. Moreover, the growth in test [19] is -37.6% (active).
Turning to `Cc1cc(C)c(C=O)c(C)c1`, the growth in [1] is 101%; in test [2], 95.2%; in test [3], 106%; in test [4], 72.4%; in [5] it was 106%; in [6] it was 86.4%. The growth is 82.7% in test [7]; 72.1% in test [8]; 96.2% in test [9]; 107% in test [10]; 117% in test [11]; 100% in [12]. Besides, the growth in test [13] is 114%; in test [14], 112%; in [15] it was 104%; in test [16], 101%; in test [17], 106%; in [18], 74.5%. Further, the growth in test [19] was 84.3%.
For the compound `Clc1nc(Cl)c2ncn(CCOCCn3cnc4c(Cl)nc(Cl)nc43)c2n1`, the growth is -78.5% (active) in [1]; -74.2% (active) in test [2]; -97.1% (active) in test [3]; -71.8% (active) in [4]; -62.8% (active) in [5]; -93.2% (active) in test [6]. Moreover, the growth is -85.4% (active) in test [7]; -76.2% (active) in test [8]; -92.9% (active) in [9]; -65.2% (active) in test [10]; -99.1% (active) in test [11]; -62.9% (active) in [12]. Also, the growth was -73.2% (active) in test [13]; -89.9% (active) in [14]; -83.3% (active) in test [15]; -91.9% (active) in test [16]; -89.9% (active) in test [17]; -89.7% (active) in test [18]. The growth in [19] was -84.9% (active).
Turning to `O=S(=O)(NCCNc1nccc(-c2c(-c3cccc(F)c3)nc3occn23)n1)c1cccc2ccccc12`, the growth in test [1] is 75.8%; in [2], 53.6%; in [3], 74.8%; in test [4], 71%; in [5], 58.2%; in test [6] it was 47%. The growth is 46.2% in test [7]; 44.1% in test [8]; 48% in test [9]; 40.7% in test [10]; 53.3% in test [11]; 19% in test [12]. The growth was 56.1% in [13]; 58.5% in test [14]; 38.6% in [15]; 58.6% in test [16]; 96.7% in [17]; 77.4% in test [18]. In test [19], the growth was 54.8%.
Consider `CNC(=O)c1c(NC(=O)c2ccc(C(C)C)cc2)sc2c(CN(C)C)c(O)ccc12`, for which the growth in test [1] is 101%; in test [2], 95.2%; in test [3], 94.2%; in test [4], 98.9%; in [5], 38.7%; in test [6] it was 64.7%. Also, the growth is 77.8% in test [7]; 115% in test [8]; 83.9% in [9]; 97.6% in test [10]; 97.4% in [11]; -7.46% (active) in [12]. Also, the growth is 88.5% in [13]; 95% in test [14]; 90.8% in test [15]; 97.7% in test [16]; 97.3% in [17]; 110% in [18]. In test [19], the growth was 86.8%.
For the compound `CC1(c2ccccc2)NC(=O)N(CC(=O)Nc2cccc(I)c2)C1=O` (configuration not stated), the growth in test [1] was 95.3%; in test [2], 72.2%; in [3] it was 83.8%; in test [4], 76.7%; in [5] it was 93.3%; in test [6] it was 60.1%. The growth is 67.5% in test [7]; 87.6% in [8]; 95.3% in [9]; 106% in test [10]; 106% in test [11]; 91.7% in test [12]. Moreover, the growth is 75.3% in [13]; 75% in test [14]; 89.7% in [15]; 94% in test [16]; 89.9% in [17]; 84.9% in [18]. The growth in [19] was 102%.
For `O=C(Nc1ccc(F)cc1)c1c(NC(=O)C(F)(F)F)sc2c1CCCCC2`, the growth was -5.63% (active) in [1]; -6.78% (active) in test [2]; 11% in test [3]; -23.5% (active) in [4]; 2.16% (active) in test [5]; -28.5% (active) in test [6]. Further, the growth in test [7] was 2.42% (active); in test [8], 5.88% (active); in test [9] it was -10.4% (active); in test [10], -18.6% (active); in test [11], 16.9%; in [12] it was 6.57% (active). In addition, the growth in [13] is -21.1% (active); in test [14], -20.4% (active); in test [15], 4.27% (active); in [16] it was -42.4% (active); in test [17], -0.67% (active); in test [18] it was -23.9% (active). Also, in test [19], the growth was -3.37% (active).
On to `CS(=O)(=O)c1ccc(-c2cc3c(oc2=O)-c2ccccc2OC3O)cc1` (configuration not stated), for which the growth in test [1] was 90.3%; in [2] it was 74.7%; in test [3] it was 107%; in [4], 94.9%; in test [5] it was 91.7%; in [6] it was 38.1%. In addition, the growth in [7] was 92.7%; in test [8], 104%; in test [9], 88.7%; in test [10], 114%; in test [11] it was 87.1%; in [12], 81%. For the same compound, the growth in test [13] was 101%; in test [14], 98.7%; in test [15], 96.6%; in test [16], 75.7%; in test [17], 90.2%; in test [18], -3.93% (active). The growth in [19] is 101%.
